Polio RdRp inh: inhibitors of poliovirus RNA polymerase binding and polymerization; P03300; poliovirus polymerase elongation, fluorescence polarization; stronger effect = lower value; % elongation, % (compound at 16.7 µg/mL); hit rate 0.66% among 150,000; in the data active = % elongation below about 90%
Mtb MenB inh: inhibitors of Mycobacterium tuberculosis MenB enzyme | MenB enzyme assay, absorbance read-out | inhibition, % (no concentration beside the values) | hit rate 0.43% among 100,000 | P9WNP5; in the data active = inhibition above about 21%, passing the limit was not always enough
AID504770: growth inhibitors of E. coli YBA685 in a screen for V. cholerae RctB (chromosome II replication) inhibitors; E. coli YBA685 rctB-dependent plasmid, OD600 growth, 3 h; stronger effect = lower value; z-score (test concentration not listed); hit rate 0.27% among 130,000; AID 504770; in the data active = z-score below about -2, passing the limit was not always enough
MbtI inh: MbtI salicylate synthase inhibition; P9WFX0; purified MbtI enzyme, fluorescence intensity read-out; inhibition, % (concentration not given with the values); hit rate 0.89% among 100,000; AID 493033; in the data active = inhibition mostly above about 56%, no sharp cut-off; inactive = mostly below about 77%
Target sequence (P9WFX0 whole entry, looked up): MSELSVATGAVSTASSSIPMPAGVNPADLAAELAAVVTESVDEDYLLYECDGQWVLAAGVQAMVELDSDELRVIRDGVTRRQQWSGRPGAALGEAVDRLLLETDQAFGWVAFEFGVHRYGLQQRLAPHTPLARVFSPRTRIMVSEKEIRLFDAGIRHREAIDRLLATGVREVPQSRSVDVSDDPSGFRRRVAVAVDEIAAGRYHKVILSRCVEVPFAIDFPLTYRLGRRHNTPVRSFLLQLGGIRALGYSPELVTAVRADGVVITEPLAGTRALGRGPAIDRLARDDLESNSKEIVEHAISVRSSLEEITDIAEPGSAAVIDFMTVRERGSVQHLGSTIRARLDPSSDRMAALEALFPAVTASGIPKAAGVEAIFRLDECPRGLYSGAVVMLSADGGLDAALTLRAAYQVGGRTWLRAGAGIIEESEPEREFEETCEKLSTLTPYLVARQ
Active calls of the source: *. Shown are actives, neighbours in structure and some others; about 1.4% of the full set was active somewhere.

CC(C)c1ccc(C2=CC(=O)C=CC2=O)cc1 was read as Polio RdRp inh 105, Mtb MenB inh -8, AID504770 -2 and MbtI inh 89.
Screening O=C1CC(CSc2ccc(Cl)cc2)=NN1c1nc2ccccc2s1 returned Polio RdRp inh 103, Mtb MenB inh -50, AID504770 0.4 and MbtI inh -6.
Screening Cc1cc(C)c2[nH]c(=O)c(CN(Cc3ccc(F)cc3)Cc3nnnn3CC3CCCO3)cc2c1 (configuration not stated) returned Polio RdRp inh 103, Mtb MenB inh -14, AID504770 0.2 and MbtI inh 10.
`CC(C)C(NC(=O)CCc1ccccc1)C(C)C` gave Polio RdRp inh 101, Mtb MenB inh -13, AID504770 0.15 and MbtI inh -5.
Screening Cc1onc(-c2c(Cl)cccc2Cl)c1C(=O)NC(=S)N1CCN(c2ccccn2)CC1 returned Polio RdRp inh 105, Mtb MenB inh -73, AID504770 1.6 and MbtI inh 1.
`COc1cccc(/C=N/NC(=O)CSc2nnnn2-c2ccccc2)c1` gave Polio RdRp inh 104, Mtb MenB inh -22, AID504770 0.1 and MbtI inh 0.
CC(NC(CC(=O)c1ccc(F)cc1)C(=O)O)c1ccccc1 (configuration not stated) was read as Polio RdRp inh 105, Mtb MenB inh 83* and AID504770 -0.5.
Cc1nc2ccn(Cc3cccnc3)c(=O)c2cc1C(=O)Nc1ccccc1 was read as Polio RdRp inh 100, Mtb MenB inh -7, AID504770 0.55 and MbtI inh -12.
COc1ccc(C)cc1NS(=O)(=O)c1ccc(-c2cnc(C3CC3)o2)cc1 was read as Polio RdRp inh 105.
COc1ccc(-n2c(-c3ccco3)nc3ccccc3c2=O)cc1 was read as Polio RdRp inh 100, Mtb MenB inh -2, AID504770 0 and MbtI inh -1.
CC1CCN(S(=O)(=O)c2ccc(S(=O)(=O)N3CCCN(Cc4ccccc4)C3)cc2)CC1 was read as Polio RdRp inh 104, Mtb MenB inh 36*, AID504770 1.4 and MbtI inh 0.
Cc1cccc(N2CCN(C(=O)c3ccc(NC(N)=O)cc3)CC2C)c1 (configuration not stated) was read as Polio RdRp inh 101, Mtb MenB inh -36, AID504770 -0.05 and MbtI inh -6.
For COC(=O)c1nn(-c2ccc(OC)cc2)c(=O)c2c(N)sc(C)c12 the results were Polio RdRp inh 83*, Mtb MenB inh -55, AID504770 1.1 and MbtI inh 77*.
CNc1nc(-c2ccccc2)[n+](-c2ccccc2)s1 was read as Polio RdRp inh 102, AID504770 -0.45 and MbtI inh 100*.
For O=c1[nH]cnc2sc3c(c12)CCCC3 the results were Polio RdRp inh 101, Mtb MenB inh 34*, AID504770 1.2 and MbtI inh 29.
Cc1cc(Cl)ccc1OCCSc1nnc(-c2cccs2)o1 was read as Polio RdRp inh 10*.
Screening OCCSc1n[nH]c(-c2ccccc2)n1 returned Polio RdRp inh 100, Mtb MenB inh 6, AID504770 0.15 and MbtI inh -38.
O=c1[nH]c2ccccc2c(O)c1-c1nc2ccccc2c(=O)[nH]1 was read as Polio RdRp inh 104, Mtb MenB inh 43*, AID504770 1.5 and MbtI inh -255.
For O=C1CCCN1C(=O)CN1CCCCC1 the results were Polio RdRp inh 100, Mtb MenB inh 19, AID504770 -0.6 and MbtI inh -3.
Screening CNC(=S)NCCN1C(=O)S/C(=C\c2cccnc2)C1=O returned Polio RdRp inh 105, Mtb MenB inh -24, AID504770 -3* and MbtI inh 2.
For Cc1n[nH]c(=O)nc1NCC1CCCO1 (configuration not stated) the results were AID504770 -0.4.
For Clc1ccc(Cn2nnc3ccccc32)cc1Cl the results were Polio RdRp inh 104, Mtb MenB inh -66, AID504770 1.3 and MbtI inh -1.
`Cc1[nH]c(=S)n(CC2CCCO2)c1C` (configuration not stated) gave Polio RdRp inh 95, Mtb MenB inh 12, AID504770 1.4 and MbtI inh 95*.
CCOCCCNC(=O)CCC(=O)NNc1nc2ccccc2c2nc(C)nn12 was read as Polio RdRp inh 36*.
N#CCCn1c(=S)[nH]c2ccccc21 was read as Polio RdRp inh 82*, Mtb MenB inh -11, AID504770 -0.05 and MbtI inh 99.
CCc1ccc(NC(=O)CSc2nc3n[nH]c(C)c3c(=N)n2-c2ccc(C)cc2)cc1 was read as Polio RdRp inh 86*.
For COc1cccc(C(=O)CC#N)c1 the results were Polio RdRp inh 104, Mtb MenB inh 0, AID504770 -0.65 and MbtI inh -8.
O=c1oc2ccc(Br)cc2cc1-c1cn2ccccc2n1 was read as AID504770 0.
`CC(CC1CC(C)(C)OC1=O)c1nc(=S)[nH][nH]1` (configuration not stated) gave Polio RdRp inh 95, Mtb MenB inh -10, AID504770 -0.45 and MbtI inh 64*.
`Cc1cc(C)cc(NC(=O)c2sc3nc(-c4cc5ccccc5oc4=O)[nH]c(=O)c3c2C)c1` gave Polio RdRp inh 105.
`CCN(CC)NC(=S)Nc1ccccc1` gave Polio RdRp inh 101, Mtb MenB inh 24, AID504770 1.1 and MbtI inh -1.
`O=C1C=CC(=O)N1c1ccccc1Sc1ccccc1` gave Polio RdRp inh 101, AID504770 -0.6 and MbtI inh 99*.
Screening CN(C)C(=O)COc1ncnc2ccccc12 returned Polio RdRp inh 102, AID504770 -0.6 and MbtI inh -1.
Screening c1ccc(N=c2[n-][n+](-c3ccccc3)cn2-c2ccccc2)cc1 returned Polio RdRp inh 85*, Mtb MenB inh -38 and AID504770 1.8.
For COc1ccc(-c2nnc3sc(C(C)N4C(=O)c5ccccc5C4=O)nn23)cc1 (configuration not stated) the results were Polio RdRp inh 102, Mtb MenB inh -11, AID504770 -0.25 and MbtI inh 5.
Screening COC(=O)/C=C/S(=O)(=O)c1ccc(NC(C)=O)cc1 returned Polio RdRp inh 104, Mtb MenB inh -12, AID504770 -1.1 and MbtI inh 67*.
Screening Oc1ccccc1OCc1nc2ccccc2s1 returned Polio RdRp inh 102, AID504770 0 and MbtI inh 52*.
CN(C)Cc1n[nH]c(=S)o1 was read as Polio RdRp inh 75*, Mtb MenB inh -19, AID504770 2 and MbtI inh 90*.
Nc1ccc(-c2nc3ccccc3n2CCO)cc1 was read as Polio RdRp inh 102, AID504770 1.4 and MbtI inh 59.
Screening CC(=O)Nc1cccc(SSc2cccc(NC(C)=O)c2)c1 returned Polio RdRp inh 99, Mtb MenB inh 10, AID504770 -0.1 and MbtI inh 97*.
`Oc1ccc2ccccc2c1C=Nc1cccn2cc(-c3ccccc3)nc12` gave Polio RdRp inh 101, Mtb MenB inh -14, AID504770 -0.35 and MbtI inh -8.
Screening CC(C)(C)Nc1n[nH]c(=S)s1 returned Polio RdRp inh 76*, Mtb MenB inh -3, AID504770 0.05 and MbtI inh 73*.

Source: PubChem
